Values joined by “and” are separate entries in the source; they are usually repeats but may differ in a detail not shown here. Identical values can stand only once. Inconclusive results are not listed. Active and inactive are the calls of the source. Rule for the calls, unless noted: active = hit-call score of the fitted dose curve at least 0.9, where 1 is the maximum; inactive = score below 0.9.

One assay in a line: CCTE_Shafer_MEA_dev_AB: CCTE's Alamar Blue Assay for Cytotoxicity in the Neural Network Formation Assay, Shafer Lab (AID 2284083; active = hit-call score of the fitted dose curve at least 0.9, where 1 is the maximum;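 note: resazurin reduction fluorescence as viability of cultured neurons; twelve days of exposure from plating with re-dosing on DIV 5 and 9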).
Details: not given
The procedure, abridged:
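Cytotoxicity companion to the developmental MEA: primary rat cortical neurons, 12-day exposure starting day 0, compound refreshed DIV 5 and 9; resazurin fluorescence, fitted against DMSO vehicle.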
On to `OCCC(F)(F)C(F)(F)C(F)(F)C(F)(F)C(F)(F)C(F)(F)C(F)(F)C(F)(F)F`, for which the call was inactive.

As for `c1ccc2c(c1)Cc1ccccc1-2`, the outcome was inactive.

As for `c1ccc2cc3c(ccc4ccccc43)cc2c1`, the molecule was called inactive.

Consider `CC(O)CO` (stereo not drawn), for which the result was inactive.

For the molecule `CC1=C(/C=C/C(C)=C/C=C/C(C)=C/C(=O)O)C(C)(C)CCC1`, the molecule was called inactive.

As to `c1ccc2c(c1)ccc1ccccc12`, the outcome was inactive.

In general, AC50 refers to the concentration giving half of the maximal activity seen. For `CC#C[C@]1(O)CC[C@H]2[C@@H]3CCC4=CC(=O)CCC4=C3[C@@H](c3ccc(N(C)C)cc3)C[C@@]21C`, the AC50 is 16.5 µM (active) and 25.4 µM (active).

The next assay in a line: CCTE_Shafer_MEA_acute_LDH: CCTE's Lactate Dehydrogenase Assay for Cytotoxicity in the Neural Acute Assay, Shafer Lab (AID 2284086; active = hit-call score of the fitted dose curve at least 0.9, where 1 is the maximum;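 note: active means LDH release rises above DMSO vehicle level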).
Details: not given
The essentials: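 Rat cortical neurons cultured on microelectrode arrays; baseline 40-min recording, compound added, second 40-min recording; medium then sampled for released LDH (colorimetric kit, 490 nm). DMSO = negative control.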
`CN1CCN(c2ccccc2/C=C2\SCCN(c3ccc(Cl)c(Cl)c3)C2=O)CC1`: the result was inactive.

For the molecule `CC(=O)NC1(c2cccc(F)c2)CCN(CC[C@@]2(c3ccc(Cl)c(Cl)c3)CN(c3ccccc3)C(=O)CO2)CC1`, the result was inactive.

`OCCC(F)(F)C(F)(F)C(F)(F)C(F)(F)C(F)(F)C(F)(F)C(F)(F)C(F)(F)F`: the molecule was classed as inactive.

With `CCCOc1sc(C(=O)N2CCC(c3cc(CN)ccc3F)CC2)c(C)c1Br`, the outcome was inactive.

`O=C(O)c1ccccc1C(c1ccc(O)cc1)c1ccc(O)cc1`: the outcome was inactive.

`NC(=O)N(O)[C@@H]1C=C[C@H](Oc2cccc(Oc3ccc(F)cc3)c2)C1`: the outcome was inactive.

For `CC[C@H](c1ccc(O)cc1)[C@@H](CC)c1ccc(O)cc1`, the outcome was inactive.

As for `CCCCCCCCCCCCN1CCCC1=O`, the result was inactive.

`CC(C)CCCCCCOC(=O)CCCCC(=O)OCCCCCCC(C)C`: the molecule was called inactive.

Turning to `CCCCCCCCCCCCc1ccccc1S(=O)(=O)O`, the molecule was classed as inactive.

On to `Cc1cc(CCN2CCN(c3nsc4ccccc34)CC2)cc2c1NC(=O)CC2(C)C`, for which the molecule was called inactive.

With `CC#C[C@]1(O)CC[C@H]2[C@@H]3CCC4=CC(=O)CCC4=C3[C@@H](c3ccc(N(C)C)cc3)C[C@@]21C`, the outcome was inactive.

In the case of `CCC(=C(c1ccc(O)cc1)c1ccc(OCCN(C)C)cc1)c1ccccc1`, the result was inactive.

`OC1CCC(C2CCCCC2)CC1` (stereo not drawn): the outcome was inactive.

A short description of another assay: CCTE_Shafer_MEA_dev_mutual_information_norm: CCTE's Neural Network Formation Assay for Mutual Information Normalization, Shafer Lab (AID 2284091).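 For AC50: mutual information between electrodes summarised as area under curve across four recording days; potency is for a decrease in mutual information relative to DMSO.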
Details: not given
The procedure, abridged:
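Rat cortical cultures, 48-well MEA, continuous exposure DIV 0–12 with full media/compound change DIV 5 and 9. Readout: inter-electrode mutual information, AxIS adaptive spike detection; AUC across DIV 5/7/9/12 recordings; DMSO baseline, negative fitting direction.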
`C=C(C)C(=O)OCCC(F)(F)C(F)(F)C(F)(F)C(F)(F)C(F)(F)C(F)(F)F`: the result was inactive.

Turning to `OCCC(F)(F)C(F)(F)C(F)(F)C(F)(F)C(F)(F)C(F)(F)C(F)(F)C(F)(F)F`, the call was inactive.

Take `c1ccc2c(c1)Cc1ccccc1-2`: the outcome was inactive.

With `c1ccc2cc3c(ccc4ccccc43)cc2c1`, the molecule was classed as inactive.

Turning to `CC(O)CO` (stereo not drawn), the molecule was classed as inactive.

As to `CN1CCC[C@H]1c1cccnc1`, the molecule was called inactive.

As to `CC1=C(/C=C/C(C)=C/C=C/C(C)=C/C(=O)O)C(C)(C)CCC1`, the AC50 is 7.47 µM (active).

On to `c1ccc2c(c1)ccc1ccccc12`, for which the molecule was called inactive.

`OCCC(F)(F)C(F)(F)C(F)(F)C(F)(F)C(F)(F)C(F)(F)F`: the outcome was inactive.

`CC#C[C@]1(O)CC[C@H]2[C@@H]3CCC4=CC(=O)CCC4=C3[C@@H](c3ccc(N(C)C)cc3)C[C@@]21C`: the AC50 is 1.07 µM (active) and 11.7 µM (active).

The next assay is described as follows: CCTE_Shafer_MEA_dev_correlation_coefficient_mean: CCTE's Neural Network Formation Assay for Mean Correlation Coefficient, Shafer Lab (AID 2284093).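 For AC50: well mean pairwise spike train correlation integrated as AUC over recording days 5 to 12; potency fitted for loss of correlation relative to DMSO vehicle wells.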
Details: not given
The procedure, abridged:
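Extracellular firing from rat cortical networks on 48-well MEAs, DMSO-referenced, negative fitting direction. Compound present from plating to DIV12; mean pairwise correlation per well integrated over DIV5–12 recordings by trapezoidal AUC.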
As for `C=C(C)C(=O)OCCC(F)(F)C(F)(F)C(F)(F)C(F)(F)C(F)(F)C(F)(F)F`, the call was inactive.

For `OCCC(F)(F)C(F)(F)C(F)(F)C(F)(F)C(F)(F)C(F)(F)C(F)(F)C(F)(F)F`, the concentration at half-maximal activity (AC50) was 23.4 µM (active).

In the case of `c1ccc2c(c1)Cc1ccccc1-2`, the molecule was called inactive.

On to `c1ccc2cc3c(ccc4ccccc43)cc2c1`, for which the molecule was classed as inactive.

As to `CC(O)CO` (stereo not drawn), the molecule was classed as inactive.

Turning to `CN1CCC[C@H]1c1cccnc1`, the molecule was classed as inactive.

Regarding `CC1=C(/C=C/C(C)=C/C=C/C(C)=C/C(=O)O)C(C)(C)CCC1`, the AC50 is 23.4 µM (active).

In the case of `c1ccc2c(c1)ccc1ccccc12`, the outcome was inactive.

For `OCCC(F)(F)C(F)(F)C(F)(F)C(F)(F)C(F)(F)C(F)(F)F`, the molecule was classed as inactive.

For `CC#C[C@]1(O)CC[C@H]2[C@@H]3CCC4=CC(=O)CCC4=C3[C@@H](c3ccc(N(C)C)cc3)C[C@@]21C`, the AC50 was 6.26 µM (active) and 22.2 µM (active).

Another assay can be described thus: UKN2_HCS_IMR90_neural_migration: University of Konstanz (UKN) Leist Lab Neural Crest Cell Migration Assay in human induced IMR90 Pluripotent Stem Cells (UKN2) (AID 2284204). As to conditions: actives raise or lower the signal. The procedure, abridged: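 iPSC-derived IMR90 neural crest cells on PLO/laminin/fibronectin were seeded around silicone stoppers; after stopper removal, migration in N2-S medium with EGF and FGF ran 24 h before 24 h chemical exposure. Calcein-AM/Hoechst high-content imaging; bidirectional fit versus DMSO.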
As for `CN1CCC[C@H]1c1cccnc1`, the molecule was classed as inactive.

Regarding `CC1=C(/C=C/C(C)=C/C=C/C(C)=C/C(=O)O)C(C)(C)CCC1`, the half-maximal activity concentration (AC50) is 5.77 µM (active).

For the molecule `CC#C[C@]1(O)CC[C@H]2[C@@H]3CCC4=CC(=O)CCC4=C3[C@@H](c3ccc(N(C)C)cc3)C[C@@]21C`, the AC50 was 9.67 µM (active) and 5.64 µM (active).

A short description of another assay: UKN4_HCS_LUHMES_neurite_outgrowth: University of Konstanz (UKN) Leist Lab Neurite Outgrowth Assay in human LUHMES cells (UKN4) (AID 2284206). To be noted: actives raise or lower the signal. The procedure, abridged:
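Day 0 switch to differentiation medium; day 2 replate (30000 cells/well) without cAMP and GDNF; compounds added 30 min–2 h later. At 23.5 h, 30 min calcein-AM/H-33342 live stain, then imaging.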
`CN1CCC[C@H]1c1cccnc1`: the call was inactive.

As to `CC1=C(/C=C/C(C)=C/C=C/C(C)=C/C(=O)O)C(C)(C)CCC1`, the AC50 was 29.8 µM (active).

For the molecule `CC#C[C@]1(O)CC[C@H]2[C@@H]3CCC4=CC(=O)CCC4=C3[C@@H](c3ccc(N(C)C)cc3)C[C@@]21C`, the AC50 was 10 µM (active).

A short description of another assay: IUF_NPC1b_proliferation_BrdU_72hr: Leibniz Research Institute for Environmental Medicine (IUF) 72-hour Neural Progenitor Cell Bromodeoxyuridine (BrdU) Proliferation Assay (NPC1b) (AID 2284207).
Details: not given
The method, then:
IUF_NPC1 is a cell-based, multiplexed assay that uses hNPC, a human primary neural progenitor cells, with measurements taken at 72 hours after chemical dosing in a 96-well plate. Human neural progenitor cells (hNPC) are generated from human fetal brain cortex at gestational week (GW) 16-19. Grown in suspension culture and under proliferative conditions (proliferation media and growth factors), these cells represent neural progenitor cell proliferation. In the NPC1 assay, hNPC's are exposed to the test compound for 72h. Cell proliferation is assessed as an increase in sphere area using automated phase contrast imaging and as incorporation of Bromodeoxyuridine (BrdU) during DNA synthesis using a luminescence-based cell proliferation ELISA. In parallel, the cell viability is assessed using an alamar blue viability assay and the cytotoxicity using a lactate dehydrogenase dependent membrane integrity assay.IUF_NPC1b_proliferation_BrdU_72hr is one of 4 assay components measured from the IUF_NPC1 assay. It is designed to measure cell proliferation as assessed by the incorporation of Bromodeoxyuridine (BrdU) in the last 16 h of a 72 h compound exposure using a luminescence-based cell proliferation ELISA.Data from the IUF_NPC1b_proliferation_BrdU component was analyzed at the endpoint IUF_NPC1b_proliferation_BrdU in the positive analysis fitting direction relative to DMSO as the negative control and baseline of activity. Using a type of growth reporter, gain or loss-of-signal activity can be used to understand cell proliferation effects.
After the cell expansion period, the cells are cultured for up to four weeks in which they are passaged every week. Between one to three days after passaging, depending on the size chosen for passaging, spheres at a size of 0.3 mm are used in the assay. For the assessment of neural progenitor cell proliferation, the spheres are plated in poly-Hema coated 96-well U-bottom plates filled with proliferation medium containing growth factors (EGF and FGF). One 0.25 - 0.35 mm big sphere is plated in the middle of each well. […]
For the molecule `CN1CCC[C@H]1c1cccnc1`, the molecule was classed as inactive.

As to `CC1=C(/C=C/C(C)=C/C=C/C(C)=C/C(=O)O)C(C)(C)CCC1`, the concentration at half-maximal activity (AC50) is 1.67 µM (active).

As to `CC#C[C@]1(O)CC[C@H]2[C@@H]3CCC4=CC(=O)CCC4=C3[C@@H](c3ccc(N(C)C)cc3)C[C@@]21C`, the AC50 is 5 µM (active).

A further assay in a line: IUF_NPC1a_proliferation_area_72hr: Leibniz Research Institute for Environmental Medicine (IUF) 72-hour Neural Progenitor Cell Proliferation Area Assay (NPC1a) (AID 2284208).
Details: not given
The essentials:
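Measured in 3D suspension: each well held one primary hNPC sphere grown with EGF and FGF at pH 7.2-7.6. Compound stayed on for 72 h, then area was imaged; spheres lacking growth factors defined reduced proliferation.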
For `CN1CCC[C@H]1c1cccnc1`, the molecule was classed as inactive.

With `CC1=C(/C=C/C(C)=C/C=C/C(C)=C/C(=O)O)C(C)(C)CCC1`, the AC50 was 4.35 µM (active).

As for `CC#C[C@]1(O)CC[C@H]2[C@@H]3CCC4=CC(=O)CCC4=C3[C@@H](c3ccc(N(C)C)cc3)C[C@@]21C`, the outcome was inactive.
